High-throughput results: PubChem BioAssay, National Center for Advancing Translational Sciences (NCATS)
ATXN2 expr inh: reduces ATXN2 reporter expression in HEK-293 cells. HEK-293 ATXN2-luciferase reporter, luminescence, 24 h. Potency, µM (titrated, usually from 57 µM), without a hit: at the top dose activity change, negative = inhibition, hits mostly inhibitors. actives 0.72% (n = 360,000); further: on the % scale 0 is the no-effect control and ±100 the full control effect; nearly all actives have a fitted effect of over 55% in size
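qHTS (up to 57 uM final) was run with 24 h compound exposure of reporter cells at 37 °C. Each well was multiplexed: SteadyGlo luminescence measured ATXN2-luciferase expression after a fluorogenic Gly-Phe-AFC viability readout (25 uM final).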
Gal4-VP16 FLuc: inhibits Gal4-VP16 luciferase reporter, ROR gamma counter-screen | actives 3.5% (n = 310,000) | Potency, µM (series often up to 53.6 µM), for inactives: at the top dose activity, negative = inhibition, usual class: inhibitors | Drosophila S2 Gal4-VP16 UAS-luciferase, luminescence, 20 h;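 further: Gal4-VP16 expression switched on by copper sulfate through the metallothionein promoter; on the % scale 0 is the no-effect control and ±100 the full control effect; nearly all actives have a fitted effect of over 50% in size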
RORg inh: inhibitors of mouse ROR gamma transcriptional activity; P51450; Drosophila S2 Gal4-RORgamma UAS-luciferase reporter, 20 h; Potency, µM (titrated, usually from 53.6 µM), for inactives: at the highest dose activity change, negative = inhibition, most hits filed as inhibitors; actives 5.4% (n = 310,000); AID 2551; further: on the % scale 0 is the no-effect control and ±100 the full control effect; nearly all actives have a fitted effect of over 60% in size
Target sequence (P51450 whole entry, looked up, the tested form may be a part): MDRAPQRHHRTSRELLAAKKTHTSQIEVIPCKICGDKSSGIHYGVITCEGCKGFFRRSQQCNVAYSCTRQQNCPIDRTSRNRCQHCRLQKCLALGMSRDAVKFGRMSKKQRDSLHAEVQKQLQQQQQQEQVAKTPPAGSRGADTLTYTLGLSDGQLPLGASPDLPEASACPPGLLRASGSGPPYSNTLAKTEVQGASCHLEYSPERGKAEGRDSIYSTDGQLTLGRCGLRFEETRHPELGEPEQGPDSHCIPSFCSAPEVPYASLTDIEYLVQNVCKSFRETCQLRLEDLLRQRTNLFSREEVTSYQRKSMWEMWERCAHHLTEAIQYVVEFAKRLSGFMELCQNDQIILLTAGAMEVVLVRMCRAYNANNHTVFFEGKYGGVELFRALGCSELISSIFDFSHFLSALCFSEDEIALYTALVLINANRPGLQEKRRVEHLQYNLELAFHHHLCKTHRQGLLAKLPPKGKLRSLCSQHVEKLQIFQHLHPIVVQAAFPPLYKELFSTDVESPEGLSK
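Stably transfected Drosophila Schneider cells are the test system, with ROR gamma fused to Gal4 and luciferase under UAS control; luminescence is read after 20 hr of 700 uM copper sulfate induction at ambient temperature.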
HepG2 tox-1: counter-screen for TGF-b inhibitors: cytotoxicity in HepG2 cells; AID 588856; HepG2 CAGA-GFP viability, ATP luminescence, 18 h; actives 0.76% (n = 410,000); Potency, µM (doses to about 46.1 µM), for the others: at the highest dose activity change, negative = cytotoxicity, most hits filed as cytotoxic
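CellTiter-Glo luminescence gave cytotoxicity after 18 hours at 37 degrees C. The cells were HepG2 CAGA-GFP in 1% FBS DMEM, stimulated with 500 pg/mL TGF-beta after compound addition. %Activity was normalised to no-cell wells (complete cell-killing) and DMSO (no toxicity), and curves were fitted and classified.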
TGFb SMAD3 inh: TGF-b pathway inhibition. HepG2 CAGA-GFP TGF-b/SMAD3 reporter, GFP fluorescence, 18 h; TGF-beta stimulated, 500 pg/mL final. Potency, µM (doses to about 46.1 µM), for the others: at the top dose activity, negative = inhibition, most hits filed as inhibitors. actives 1.2% (n = 410,000). AID 588855; further: on the % scale 0 is the no-effect control and ±100 the full control effect; nearly all actives have a fitted effect of over 65% in size
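Cell-based qHTS in HEPG2 carrying a CAGA-GFP Smad reporter; compounds added before 500 pg/mL final TGF-beta, 18 h incubation at 37 degrees C, GFP fluorescence quantified per cell by imaging cytometry.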
ATXN viability: viability counter-screen for ATXN expression inhibitors | S2 cells (HEK-293 line with an ATXN2-luciferase reporter) viability, CellTiter-Fluor protease fluorescence, 24 h | Potency, µM (series often up to 56.7 µM), most hits filed as cytotoxic | actives 0.49% (n = 400,000); further: nearly all actives have a fitted effect of over 40% in size
TGFb CAGA inh: TGF-b pathway inhibition, cherry-pick retest | Potency, µM (doses to about 46.1 µM), without a hit: at the top dose activity, negative = inhibition, usual class: inhibitors | actives 63% (n = 1,600) | HepG2 CAGA-GFP TGF-b reporter, GFP fluorescence, 18 h; cells stimulated with TGF-beta, 500 pg/mL | AID 720534 | shares compounds with TGFb SMAD3 inh; further: on the % scale 0 is the no-effect control and ±100 the full control effect; nearly all actives have a fitted effect of over 65% in size
HepG2 tox-2: HepG2 cytotoxicity, TGF-b inhibitor counterscreen; Potency, µM (top dose mostly 46.1 µM), without a hit: at the highest dose activity, negative = cytotoxicity, actives largely listed as inhibitors; actives 27% (n = 1,600); shares compounds with TGFb SMAD3 inh; HepG2 CAGA-GFP viability, ATP luminescence, 18 h; cells stimulated with TGF-beta, 500 pg/mL; further: on the % scale 0 is the no-effect control and ±100 the full control effect; nearly all actives have a fitted effect of over 70% in size
CCL64 TGFb inh: TGF-b inhibition, CCL64 orthogonal assay. shares compounds with TGFb SMAD3 inh. actives 41% (n = 1,600). CCL64 CAGA-GFP reporter, TGF-b stimulated, GFP fluorescence, 18 h. Potency, µM (doses to about 46.1 µM), for the others: at the highest dose activity, negative = inhibition, usual class: inhibitors. AID 720536; further: nearly all actives have a fitted effect of over 65% in size
COP TGFb inh: TGF-b inhibition validated with COP promoter; actives 3% (n = 1,600); HepG2 COP-GFP TGF-b reporter, GFP fluorescence, 18 h; cells stimulated by added recombinant TGF-beta; Potency, µM (doses to about 46.1 µM), without a hit: top-dose activity, negative = inhibition, usual class: inhibitors; shares compounds with TGFb SMAD3 inh; AID 720537; further: nearly all actives have a fitted effect of over 70% in size
Numbers without * were called inactive; i = inactive; ? = inconclusive; . = no result shown; [ ] = remark or other dose. In the library only some 6.3% were active in any assay of this set; here they are far more common. The call rests on the fitted dose curve; in most records, active means well fitted curve in the direction sought with a large enough effect; inconclusive means small, poorly fitted or top-dose-only effect, or another doubt; inactive means no such curve, though single readings can be large; an effect the other way counts as inactive or inconclusive. Potency means the concentration at half of the fitted maximal effect.

SMILES	ATXN2 expr inh	Gal4-VP16 FLuc	RORg inh	HepG2 tox-1	TGFb SMAD3 inh	ATXN viability	others
O=C(Nc1ccc(Cl)cc1)Nc1ccc(Cl)c(Cl)c1	?	?	43%[10 µM]	-21%	3.2µM*	?	TGFb CAGA inh=?;HepG2 tox-2=21µM*;CCL64 TGFb inh=5.2µM*;COP TGFb inh=94%
CSc1ncc(CN2CCCC(C(=O)c3cccc(Cl)c3)C2)cn1 (stereo not drawn)	-13%	-5%	41%	-11%	-21%	i
NS(=O)(=O)c1ccc(-c2ccc(C=C3C(=O)NC(=O)NC3=O)o2)cc1	-2%	-4%	5%	-19%	3%	i
COc1ccc(CN2Cc3cc(-c4cccc(F)c4)ccc3-n3nncc3C2)cc1	-2%	.	.	13%	11µM*	i	TGFb CAGA inh=15µM*;HepG2 tox-2=?;CCL64 TGFb inh=?;COP TGFb inh=0%
CC(=O)OCC12CC(OC(=O)CC(C)C)C(C)=CC1OC1C(O)C(OC(C)=O)C2(C)C12CO2 (stereo not drawn)	-71%	.	.	-1%	-117%	?	TGFb CAGA inh=0.01µM*;CCL64 TGFb inh=0.0052µM*;COP TGFb inh=11%
CC1CCC2(OC1)OC1CC3C4CC[C@@H]5CC(O)CC[C@@]5(C)C4CC(=O)[C@]3(C)C1C2C (stereo partly drawn)	.	4%	-12%	.	.	.
Nc1c2c(nc3sc4c(c13)CCCCC4)CCCC2	-14%	?	-2%	-14%	20µM*	?	TGFb CAGA inh=15µM*;HepG2 tox-2=?;CCL64 TGFb inh=?;COP TGFb inh=94%
C=CCOCC1CO1 (stereo not drawn)	.	-4%	18%	.	.	.
CCOC(=O)[C@]12Cc3cc(OC)ccc3[C@H]1N(C1CCCCC1)C(=O)c1ccccc12	4.5µM*	.	.	.	.	7.1µM*
COC(=O)C1=C(c2ccc(-c3ccccc3)c(F)c2)C[C@@H]2CC[C@H]1N2C(=O)NCc1cc(C)oc1C(F)(F)F	?	.	.	-5%	1.6µM*	?	TGFb CAGA inh=?;HepG2 tox-2=-15%;CCL64 TGFb inh=?;COP TGFb inh=30%
O=C1NCN(c2ccccc2)C12CCN(C(c1cccs1)c1nnnn1-c1ccc3c(c1)OCCO3)CC2 (stereo not drawn)	-23%	.	.	21%	13µM*	?	TGFb CAGA inh=?;HepG2 tox-2=-27%;CCL64 TGFb inh=10µM*;COP TGFb inh=53%
O=[N+]([O-])c1ccc(N2CCOCC2)c2c1no[n+]2[O-]	.	.	.	-101%	3.2µM*	.	TGFb CAGA inh=18µM*;HepG2 tox-2=13µM*;CCL64 TGFb inh=5.2µM*;COP TGFb inh=?
Cc1nn(-c2nccs2)c2c1C(=O)CC(C)(C)C2Br (stereo not drawn)	?	.	.	-9%	11µM*	i	TGFb CAGA inh=13µM*;HepG2 tox-2=?;CCL64 TGFb inh=?;COP TGFb inh=34%
O=C(O)CBr	.	6%	-1%	.	.	.
CC(C)[C@]1(NC(=O)[C@@H]2C=C3c4cccc5[nH]cc(c45)C[C@H]3N(C)C2)O[C@@]2(O)C3CCCN3C(=O)[C@H](Cc3ccccc3)N2C1=O (stereo partly drawn)	.	-6%	16%	.	.	.
COC(=O)C1=C(c2ccc(-c3ccccc3)c(F)c2)C[C@@H]2CC[C@H]1N2C(=O)NCc1ccco1	?	.	.	-16%	?	?	TGFb CAGA inh=8.2µM*;HepG2 tox-2=?;CCL64 TGFb inh=?;COP TGFb inh=58%
CNC(=O)N1N=C(c2ccc(N)cc2)c2cc3c(cc2CC1C)OCO3 (stereo not drawn)	87%	.	.	.	.	.
Cc1nccc2c1[nH]c1ccccc12	-1%	-14%	-24%	-26%	0%	i
O=C(c1cccc(Cl)c1)C1CCCN(Cc2cccc3cnccc23)C1 (stereo not drawn)	?	-28%	7.1µM*	-21%	?	i
O=c1[nH]c2ccccc2n1C1CCN(C(c2ccccc2OC(F)(F)F)c2nnnn2-c2ccc3c(c2)OCCO3)CC1 (stereo not drawn)	13µM*	.	.	-56%	8.9µM*	.	TGFb CAGA inh=?;HepG2 tox-2=?;CCL64 TGFb inh=8.2µM*;COP TGFb inh=38%
O=C1NCN(c2ccccc2)C12CCN(C(c1cccc3ccccc13)c1nnnn1Cc1ccccc1)CC2 (stereo not drawn)	-39%	.	.	-8%	?	.
